This passage reports inhibition results from PubChem BioAssay AID372 (MTDP, 2006).

Structures are written as SMILES. Out of some 100,000 compounds screened, about 770 (0.77%) were called active. The sample as a whole holds a higher share of actives than the screen did. Unmarked numbers belong to inactive results. Rule as the data show it: active = inhibition above about 50%; inactive = the rest.

The target of this assay is Gag-Pol polyprotein (Human immunodeficiency virus type 1 group M subtype B (isolate HXB2)) (UniProt P04585). The assay is described as follows: RNase H inhibition, HIV 1 Gag Pol polyprotein, FRET biochemical assay, screening (AID 372). Particulars: HIV-1 RT RNase H, FRET RNA/DNA substrate fluorescence; at 10 µM; active compounds read high.
In the case of `COc1ccccc1NC(=O)c1c(NC(=O)c2cc([N+](=O)[O-])ccc2Cl)sc2c1CCCC2`, the inhibition (in general, how much of the control response was suppressed) was 3%.
For `COc1ccc2nc(N/C(N)=N/S(=O)(=O)c3ccc(C)cc3)nc(C)c2c1` the value was 5%.
In the case of `CCN1C(=O)/C(=C\c2ccc(O)cc2O)SC1=S`, the inhibition was 70% (active).
For `O=c1[nH]c(-c2cccc(O)c2)nc2sc3c(c12)CCCC3` the value was 22%; for `CSc1nc(C)c(C(C)=O)cc1C#N`, 13%; for `O=C(Nc1ccc2nn(-c3ccccc3)nc2c1)c1ccc(Cl)c([N+](=O)[O-])c1`, 21%.
With `COc1ccc(-n2nc3cc(C)c(NC(=O)c4ccc([N+](=O)[O-])cc4)cc3n2)cc1`, the inhibition is 10%.
On to `O=Cc1ccc(-c2ccc(OC(F)(F)F)cc2)o1`, for which the inhibition is 7%.
As to `Cc1c(NC(=S)NC(=O)/C=C/c2ccccc2)cccc1-c1nc2ccccc2o1`, the inhibition is 36%.
For `Cc1ccc2c(c1)C1C=CCC1C(C(=O)O)N2` (stereo unspecified) the value was 27%; for `N#C/C(=C/c1cn(-c2ccccc2)nc1-c1cc2ccccc2oc1=O)C(N)=O`, 8%.
With `CCOc1ccc(N(CC(=O)NCCSCc2ccccc2)S(=O)(=O)c2ccccc2)cc1` the figure was 10%; with `Cc1cccc(-n2sc3c(c2=S)-c2ccccc2NC3(C)C)c1C`, 10%; with `Cc1ccc(N2C(=O)NC(=O)/C(=C\c3cccc(C(F)(F)F)c3)C2=O)cc1C`, 5%.
For the molecule `COc1cc(C(=O)Nc2ccc(Cc3ccc(NC(=O)c4cc(OC)c(OC)c(OC)c4)cc3)cc2)cc(OC)c1OC`, the inhibition was 1%.
With `Cc1ccc(C2(C)N(O)C(C)C(c3ccccc3)=[N+]2[O-])cc1` (stereo unspecified) the figure was 0%; with `Cc1cc2c(c(=O)o1)C(c1cccs1)C(C#N)=C(N)O2` (stereo unspecified), 4%.
For `COc1cc(NC(=O)c2cccc(Br)c2)ccc1NC(=O)c1cc2ccccc2o1` the value was 51% (active); for `CCOc1cc(/C=C(\C#N)c2nc3ccccc3s2)ccc1O`, 16%.
On to `O=C(O)C1CN(S(=O)(=O)c2ccccc2)CCN1S(=O)(=O)c1ccccc1` (stereo unspecified), for which the inhibition was 8%.
For `Cc1ccc(/C(O)=C2\C(=O)C(=O)N(CCCC(=O)O)C2c2ccc(F)cc2)cc1` (stereo unspecified) the value was 4%; for `COc1ccc(-c2nc(-c3ccccn3)no2)cc1OC`, 10%; for `COC(=O)C1=C(C)N=c2s/c(=C\c3ccccc3Cl)c(=O)n2C1c1ccccc1Cl` (stereo unspecified), 20%.
For `COc1cc(C(=O)NN2C(=O)/C(=C/c3ccc(OC)c(OC)c3)SC2=S)ccc1O` the value was 61% (active); for `Cc1ccc(-n2nc3cc(C)c(NC(=O)c4ccccc4Br)cc3n2)cc1`, 4%; for `COc1cc(/C=C2\SC(=Nc3ccc(C)c(Cl)c3)NC2=O)cc(OC)c1OC`, 21%.
With `O=C1/C(=C/c2ccc(F)cc2)SC(=S)N1c1ccc(F)cc1` the figure was 17%; with `O=C(N/N=C/c1ccc2ccccc2c1)c1ccc(O)c(O)c1`, 73% (active).
Regarding `Cc1ccc(-n2c(O)c(/C=C3\C=Nc4ccccc43)c(=O)[nH]c2=S)cc1`, the inhibition is 15%.
Turning to `CCCC1CCc2c(sc(N)c2C#N)C1` (stereo unspecified), the inhibition was 39%.
For `O=C1Nc2ccccc2NC1C1OC(c2ccccc2)=CC1=O` (stereo unspecified) the value was 0%.
With `CC(C)COc1ccc(/C=C2\SC(=S)NC2=O)cc1` the figure was 22%; with `CCC(C)c1ccc(NC(=O)Cc2ccccc2OC)cc1` (stereo unspecified), 52% (active).
For `CC1=C(C(=O)Nc2ccc(C)c(Cl)c2)C(c2cccc([N+](=O)[O-])c2)NC(=O)N1` (stereo unspecified) the value was 6%; for `CCCOC(=O)CSc1nc(C)cc(C)c1C#N`, 10%.
In the case of `Cc1ccc(S(=O)(=O)/N=C2/C=C(Br)C(=O)c3ccccc32)cc1`, the inhibition is 32%.
For `CSCCC(NC(=O)c1ccccc1)C(=O)OCC(=O)Nc1cc(C)on1` (stereo unspecified) the value was 11%.
`O=C(c1ccccc1)c1ccc2[nH]c(=O)[nH]c2c1`: the inhibition was 0%.
With `c1ccc(N2N=C(c3cccs3)CC2c2cccs2)cc1` (stereo unspecified) the figure was 6%; with `Cc1ccc(/C=C2/SC(=S)NC2=O)cc1[N+](=O)[O-]`, 8%; with `COc1cc(C(=O)NCc2ccc(C(=O)O)cc2)cc(OC)c1OC`, 7%.
With `COc1ccc(C(=O)Nc2ccc(NC(=O)c3ccco3)c(OC)c2)cc1Cl` the figure was 1%; with `O=C(c1ccc(Cl)cc1)c1ccc(N2CCOCC2)c([N+](=O)[O-])c1`, 16%; with `Cc1ccc(/C=C2\SC(=S)N(CCC(=O)Nc3ccc(Cl)cc3)C2=O)cc1`, 18%.
Consider `COc1ccc2oc(=O)c(C(=O)Nc3cccc([N+](=O)[O-])c3)cc2c1`, for which the inhibition was 55% (active).
For `O=C(NCc1ccco1)c1ccc(Cl)cc1` the value was 0%.
As for `CCN(CC)c1ccc(Nc2nc(-c3sc(N)nc3C)cs2)cc1`, the inhibition was 28%.
Take `O=C(Nc1cccc(-c2nc3cc(Cl)ccc3o2)c1)c1ccc2c(c1)OCCO2`: the inhibition was 9%.
For `Cc1c(CCNC(=O)c2ccccc2)c2ccccc2n1Cc1ccccc1` the value was 57% (active).
For `O=S(=O)(Nc1cccc(I)c1)c1ccc2ccccc2c1` the value was 52% (active); for `Cc1cccc(OCCCOc2cccc(/C=c3\sc4nc5ccccc5n4c3=O)c2)c1`, 3%; for `Cc1cccc2c(Nc3ccccc3)c3ccccc3nc12`, 17%.
For the molecule `Cc1ccccc1-n1c(O)c(/C=C2\C=CC=N2)c(=O)[nH]c1=O`, the inhibition is 1%.
With `COc1ccc(C(=O)NC(=S)Nc2nc(-c3ccccc3)cs2)cc1Cl` the figure was 16%; with `C=CCc1ccc(OCCOCCOc2ccc(C)cc2I)c(OC)c1`, 13%.
With `CCOC(=O)c1ccc(N=Cc2ccc3c(c2)OCO3)cc1` the figure was 4%; with `Brc1ccc(Nc2nc3ccccc3nc2Nc2ccc(Br)cc2)cc1`, 55% (active); with `COc1cccc(/C=C2/SC(=S)N(CCC(=O)Nc3nnc(C)s3)C2=O)c1`, 7%.
With `O=C(COc1ccc([N+](=O)[O-])cc1)Nc1ccc2oc(-c3ccccc3Cl)nc2c1` the figure was 53% (active).
Take `COc1ccc(OCC(=O)Nc2ccc3oc(-c4cccc(I)c4)nc3c2)cc1`: the inhibition is 53% (active).
With `Cc1cccc(NC(=O)c2cc(Cl)ccc2Cl)n1` the figure was 54% (active); with `O=C(COc1ccc2ccccc2c1)Nc1ccccc1C(=O)Nc1ccccc1`, 54% (active); with `CCOc1ccc(C2=CC(=O)C(c3ccccc3)CC2)cc1` (stereo unspecified), 22%.
With `CC1CCN(C(=O)CN2C(=O)c3cccc4cccc(c34)C2=O)CC1` the figure was 7%; with `O=C(CSCc1cccc(Br)c1)N=Nc1c(O)[nH]c2ccccc12`, 16%; with `Fc1ccccc1OCCn1ccnc1`, 7%.
Regarding `Cc1ccc([N+](=O)[O-])cc1-c1ccc(/C=C(\C#N)C(=O)NCc2ccco2)o1`, the inhibition was 1%.
With `CC(=O)c1cccc(NC(=O)CC2S/C(=N\N=C(/C)C(C)(C)C)NC2=O)c1` (stereo unspecified) the figure was 7%; with `CC(=O)Oc1ccc(/C=C(/NC(=O)c2ccccc2)C(=O)NCCO)cc1`, 7%.
With `O=C(Cc1ccc(Cl)cc1)Nc1ccc2oc(-c3cccc(Cl)c3)nc2c1` the figure was 52% (active); with `O=C1C2C3C=CC(CC3)C2C(=O)N1/N=C/c1ccc(O)cc1` (stereo unspecified), 0%; with `CCC(Sc1nc2ccccc2s1)C(=O)Nc1ccc([N+](=O)[O-])cc1` (stereo unspecified), 10%.
With `Cc1ccc(OCCn2c(=S)[nH]c3ccccc32)cc1`, the inhibition is 61% (active).
For `O=C1C2C3C=CC(CC3)C2C(=O)N1/N=C/c1ccccc1I` (stereo unspecified) the value was 59% (active); for `O=C(Nc1ncc(S(=O)(=O)c2ccc([N+](=O)[O-])cc2)s1)c1ccc(Cl)cc1Cl`, 6%; for `COc1cc(OC)c(/C=C2\C(=O)NC(=S)N(c3ccc(C)cc3)C2=O)cc1Br`, 4%.
As to `Cc1cc([N+](=O)[O-])ccc1-n1c(C)cc(/C=C2/C(=O)NC(=O)N(Cc3ccco3)C2=O)c1C`, the inhibition was 50% (active).
With `CCOc1cccc(NC(=O)/C(C#N)=C\c2ccc(-c3cccc([N+](=O)[O-])c3)o2)c1` the figure was 10%.
As to `O=C1C2C3C=CC(C3)C2C(=O)N1CNc1ccccc1` (stereo unspecified), the inhibition is 6%.
As to `Oc1c(C=Nc2ccccc2)sc2ccccc12`, the inhibition is 4%.
`COc1ccc(N2C(=O)/C(=C/c3ccc(-c4ccc([N+](=O)[O-])cc4Cl)o3)SC2=S)cc1`: the inhibition is 18%.
For the molecule `CCOC(=O)N1CCN(C(=O)c2ccc(N(Cc3ccc(Cl)cc3)S(C)(=O)=O)cc2)CC1`, the inhibition was 3%.
For `COc1cc(C=C2C(=O)NC(=O)NC2=O)ccc1OCc1c(C)no[n+]1[O-]` the value was 6%; for `O=C(Nc1ccc2oc(-c3cc(Br)ccc3Cl)nc2c1)c1ccc([N+](=O)[O-])o1`, 20%.
For `COc1ccccc1/C=C1\SC(NC(C)=O)=NC1=O` the value was 17%; for `CN1C(=O)S/C(=C/c2cccn2-c2ccc(Cl)cc2)C1=O`, 44%; for `CC1=NN(c2cccc(C(=O)O)c2)C(=O)/C1=C\c1ccc(-c2ccc([N+](=O)[O-])cc2)o1`, 7%.
For `CCN(CC)CCN1C(=O)C(=O)/C(=C(/O)c2ccccc2)C1c1cccc([N+](=O)[O-])c1` (stereo unspecified) the value was 1%; for `CC(C)(C)c1cc(C(c2ccccc2O)N2CCOCC2)cc(C(C)(C)C)c1O` (stereo unspecified), 22%; for `O=C(Nc1ccc(Cl)cc1)C1CC(=O)N(c2cccc([N+](=O)[O-])c2)C1` (stereo unspecified), 4%.
For `NC(N)=NS(=O)(=O)c1ccc(NC(=S)Nc2ccccc2)cc1`, the inhibition is 6%.
With `Cc1ccc(S(=O)(=O)/N=C2/C=C(Cl)C(=O)c3ccccc32)cc1` the figure was 20%; with `CCOc1ccc(/C=C(/C#N)c2ccc(Cl)cc2)cc1Cl`, 54% (active).
For the molecule `N#CC1=C(SCC(=O)Nc2ccccc2)NC(=O)CC1c1ccco1` (stereo unspecified), the inhibition is 7%.
`CCOc1ccc(C(=O)Nc2ccc(C(C)=O)cc2)cc1[N+](=O)[O-]`: the inhibition is 5%.
For `O=C(Cn1cc(/C=C2/C(=O)NC(=S)N(c3ccccc3)C2=O)c2ccccc21)Nc1ccccc1` the value was 53% (active).
